Data from PubChem BioAssay (NCI).
The panel holds about 83,000 compounds, 20% with a hit somewhere; the sample as a whole holds those more often.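 Interpretation: 100, growth as untreated; towards 0, rising growth inhibition; 0, no net growth; 0 to -100, cell death. Compounds scoring below 10 were considered active.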 A number with no mark means an inactive call. Calls of active or inactive are those of the source.

Columns and labels:
Assay in all cases: NCI-60 one-dose screen, 48 h (100 = growth as untreated, 0 = no growth, -100 = all killed)
Conditions in all cases: 10 µM unless noted
[1] = system: SR leukemia
[2] = system: RPMI-8226 leukemia
[3] = system: OVCAR-8 ovarian
[4] = system: OVCAR-5 ovarian
[5] = system: OVCAR-4 ovarian
[6] = system: SK-OV-3 ovarian
[7] = system: IGROV1 ovarian
[8] = system: OVCAR-3 ovarian
[9] = system: HS 578T breast
[10] = system: NCI/ADR-RES ovarian

`Cc1ccc2oc(=O)cc(C3c4ccc([nH]4)C(c4cc(=O)oc5ccc(C)cc45)c4ccc([nH]4)C(c4cc(=O)oc5ccc(C)cc45)c4ccc([nH]4)C(c4cc(=O)oc5ccc(C)cc45)c4ccc3[nH]4)c2c1` (stereo not given) was tested, and the growth [1] was -36.5% (active), the growth [2] was -21.3% (active) and the growth [3] was -47.8% (active). For the same molecule, the growth [4] was -11.7% (active), the growth [5] was -6.02% (active) and the growth [6] was -30.7% (active). For the same molecule, the growth [7] was -20.1% (active), the growth [8] was -65% (active) and the growth [9] was -37% (active). The growth [10] was -25% (active).

With `COc1ccc(/C=C2\Oc3cc(OCCCCN4CCCC4)ccc3C2=O)cc1` the growth [1] was -25.3% (active), the growth [2] was 80.7% and the growth [3] was 91.1%. It also gave a growth [4] of 93.4%, a growth [5] of 92.3% and a growth [6] of 113%. It also gave a growth [7] of 81.2%, a growth [8] of 94.3% and a growth [9] of 90.9%. It also gave a growth [10] of 95.1%.

`O=C1c2ccccc2OC=C(c2ccccc2)N1CCCCNc1ccc(S(=O)(=O)Nc2ncccn2)cc1` gave a growth [1] of 78.9%, a growth [2] of 83.2% and a growth [3] of 92.2%. The growth [4] was 105%, the growth [5] was 106% and the growth [6] was 96.6%. It also gave a growth [7] of 104%, a growth [8] of 104% and a growth [9] of 92.8%. For the same molecule, the growth [10] was 98.6%.

With `CC(=O)NCC1c2c(n(C)c3c(Cl)c(Cl)ccc23)C(=O)NC1(C)C` (stereo not given) the growth [1] was 75.2%, the growth [2] was 100% and the growth [3] was 91.3%. It also gave a growth [4] of 88.7%, a growth [5] of 103% and a growth [6] of 116%. It also gave a growth [7] of 96.5%, a growth [8] of 107% and a growth [9] of 104%. The growth [10] was 88.1%.

`O=S(=O)(Nc1ccc(NS(=O)(=O)c2ccccc2)c(Cl)c1)c1ccccc1` was tested, and the growth [1] was 90.9%, the growth [2] was 90.8% and the growth [3] was 103%. It also gave a growth [4] of 108%, a growth [5] of 100% and a growth [6] of 104%. For the same molecule, the growth [7] was 98.6%, the growth [8] was 104% and the growth [9] was 103%. For the same molecule, the growth [10] was 100%.

`CCCCN(CCCC)CCCn1c(-c2ccccc2)ccc1-c1ccccc1` was tested, and the growth [1] was 42.7%, the growth [2] was -2.32% (active) and the growth [3] was 82.4%. For the same molecule, the growth [4] was 73.4%, the growth [5] was 37% and the growth [6] was 81.3%. For the same molecule, the growth [7] was 64.5%, the growth [8] was 59.2% and the growth [9] was 82.7%. For the same molecule, the growth [10] was 65.1%.

With `C=C1C(=O)O[C@H]2[C@H]1CC/C(COC(=O)NCCc1ccc(OC)c(OC)c1)=C\CC[C@@]1(C)O[C@@H]21` the growth [1] was 11.2%, the growth [2] was 28.8% and the growth [3] was 51%. It also gave a growth [4] of 82.8%, a growth [5] of 49.9% and a growth [6] of 99.3%. It also gave a growth [7] of 55.9%, a growth [8] of 25.8% and a growth [9] of 91.1%. It also gave a growth [10] of 103%.

Work on `CCOC(=O)c1c(C)oc2ncnc(N3CCN(C(=O)COc4ccc(SC)cc4)CC3)c12` yielded a growth [1] of 84.3%, a growth [2] of 81.6% and a growth [3] of 87.6%. For the same molecule, the growth [4] was 98.2%, the growth [5] was 75% and the growth [6] was 86.1%. The growth [7] was 90.4%, the growth [8] was 100% and the growth [9] was 81.7%. The growth [10] was 85.7%.

Work on `COc1ccc(NC(=O)c2ccc(/C=C/C(=O)c3ncc[nH]3)cc2)cc1` yielded a growth [1] of 13.4%, a growth [2] of 16.7% and a growth [3] of 64.7%. For the same molecule, the growth [4] was 107%, the growth [5] was 82.5% and the growth [6] was 96.9%. The growth [7] was 78%, the growth [8] was 31.1% and the growth [9] was 94.7%. For the same molecule, the growth [10] was 77.4%.

`COc1ccc2c(c1)CC/C(=C\c1cncc(Br)c1)C2=O` was tested, and the growth [1] was 33.5%, the growth [2] was 8.06% (active) and the growth [3] was 90%. For the same molecule, the growth [4] was 86.8%, the growth [5] was 86.5% and the growth [6] was 99.7%. It also gave a growth [7] of 94.8%, a growth [8] of 95.9% and a growth [9] of 116%. It also gave a growth [10] of 83.1%.

In the case of `CCn1c(O)c(/C=N/NC(=O)C(C)c2ccc(CC(C)C)cc2)sc1=S` (stereo not given), the growth [1] is reported as 26.3%, the growth [2] is reported as 1.77% (active) and the growth [3] is reported as 22.6%. It also gave a growth [4] of 52%, a growth [5] of 56.7% and a growth [6] of 45.3%. For the same molecule, the growth [7] was 24.1%, the growth [8] was 1.8% (active) and the growth [9] was 17.8%. For the same molecule, the growth [10] was 5.41% (active).

`COc1ccc(-c2nn(-c3ccc(Cl)cc3)cc2-c2nc3ccccc3[nH]2)cc1` gave a growth [1] of 80.3%, a growth [2] of 93.9% and a growth [3] of 105%. For the same molecule, the growth [4] was 110%, the growth [5] was 88% and the growth [6] was 101%. The growth [7] was 71.4%, the growth [8] was 94% and the growth [9] was 93%. For the same molecule, the growth [10] was 102%.

For `O=C1Nc2cc(-c3ccc(O)cc3)ccc2/C1=C/c1ccc[nH]1`, the growth [1] was 5.01% (active), the growth [2] was 3.47% (active) and the growth [3] was 12.3%. For the same molecule, the growth [4] was 19%, the growth [5] was 26.3% and the growth [6] was 8.32% (active). The growth [7] was 13%, the growth [8] was 4.63% (active) and the growth [9] was 18.1%. For the same molecule, the growth [10] was -1.85% (active).

In the case of `O=c1ccccc(-c2ccc(Br)cc2)c1O`, the growth [1] is reported as 4.69% (active), the growth [2] is reported as 9.5% (active) and the growth [3] is reported as 13%. The growth [4] was 54.9%, the growth [5] was 30% and the growth [6] was 19.7%. The growth [7] was 12.4%, the growth [8] was 25.8% and the growth [9] was 51.8%. The growth [10] was 7.78% (active).

With `O=C(CCN1C(=O)/C(=C/c2ccc(Cl)cc2)SC1=S)NCCCN1CCOCC1` the growth [1] was 102%, the growth [2] was 103% and the growth [3] was 92.4%. It also gave a growth [4] of 103%, a growth [5] of 102% and a growth [6] of 88.2%. The growth [7] was 110%, the growth [8] was 105% and the growth [9] was 90.9%. The growth [10] was 98.9%.

Work on `COc1ccc(S(=O)(=O)N2CCCCCC2)cc1NC(=O)c1[nH]c(C)c2c1CCCCC2=O` yielded a growth [1] of 35.6%, a growth [2] of 10.7% and a growth [3] of 28.5%. For the same molecule, the growth [4] was 50.5%, the growth [5] was 37.3% and the growth [6] was 14.1%. For the same molecule, the growth [7] was 24.2%, the growth [8] was 30.4% and the growth [9] was 17.5%. The growth [10] was 29.2%.

For `CCC#CC[C@H](O)C/C=C1/C(=O)C=C[C@@H]1C/C=C\CCCC(=O)OC`, the growth [1] was -8.41% (active), the growth [2] was -13.6% (active) and the growth [3] was 7.14% (active). The growth [4] was 32.4%, the growth [5] was 29.1% and the growth [6] was 35.5%. It also gave a growth [7] of 14%, a growth [8] of 12.5% and a growth [9] of 52.6%. It also gave a growth [10] of 14.4%.

`CC(O)CN(CC(C)O)c1ccc2c(c1)Cc1cc([N+](=O)[O-])ccc1-2` (stereo not given) gave a growth [1] of 62.5%, a growth [2] of 104% and a growth [3] of 118%. For the same molecule, the growth [4] was 86.2%, the growth [5] was 112% and the growth [6] was 108%. For the same molecule, the growth [7] was 55.6%, the growth [8] was 91.7% and the growth [9] was 95.8%. The growth [10] was 92.9%.

For `O=C(COc1ccc(-c2nc3cc(Cl)c(Cl)cc3[nH]2)cc1)N=Nc1c(O)[nH]c2ccccc12`, the growth [1] was 9.9% (active), the growth [2] was 8.82% (active) and the growth [3] was -24.2% (active). The growth [4] was 53.6%, the growth [5] was -55.1% (active) and the growth [6] was 4.99% (active). For the same molecule, the growth [7] was 33.2%, the growth [8] was -54.9% (active) and the growth [9] was -36.3% (active). The growth [10] was 85.1%.

For `C=C(C)C1CC(O)C2(C)CCCC3C2C1CC(C)C3(C)CC/C(C)=C/C(O)C1CCC(=O)c2c(OC)cc(OC)cc21` (stereo not given), the growth [1] was 26.6%, the growth [2] was 6.09% (active) and the growth [3] was 41.6%. The growth [4] was 86.9%, the growth [5] was 23.3% and the growth [6] was 51%. The growth [7] was 50.9%, the growth [8] was 32.7% and the growth [9] was 61.6%. The growth [10] was 45.9%.

In the case of `O=C(COc1ccc(/C=C2\COc3ccccc3C2=O)cc1)Nc1nccs1`, the growth [1] is reported as -2.82% (active), the growth [2] is reported as -0.182% (active) and the growth [3] is reported as 85%. For the same molecule, the growth [4] was 93%, the growth [5] was 92.9% and the growth [6] was 127%. The growth [7] was 3.63% (active), the growth [8] was 95.8% and the growth [9] was -38.3% (active). It also gave a growth [10] of 86.1%.

Work on `Cn1nc(N)c2cc([C@@H]3Nc4ccc5[nH]ncc5c4[C@H]4C5CCC(C5)[C@@H]34)ccc21` (stereo not given in full) yielded a growth [1] of 14.7%, a growth [2] of 47.8% and a growth [3] of 38.2%. For the same molecule, the growth [4] was 35.1%, the growth [5] was 41.4% and the growth [6] was 41.7%. For the same molecule, the growth [7] was 27.3%, the growth [8] was -16.2% (active) and the growth [9] was 20.6%. For the same molecule, the growth [10] was 3.15% (active).

`CC/C=C\C[C@H](O)C/C=C1/C(=O)C=C[C@@]1(C)C/C=C\CCCC(=O)OC` showed a growth [1] of 103%, a growth [2] of 103% and a growth [3] of 97.8%. For the same molecule, the growth [4] was 99.8%, the growth [5] was 101% and the growth [6] was 112%. It also gave a growth [7] of 109%, a growth [8] of 114% and a growth [9] of 103%. It also gave a growth [10] of 94.8%.

For `Nc1n[nH]c2ccc([C@@H]3Nc4ccc5[nH]ncc5c4[C@H]4C5C=CC(C5)[C@@H]34)cc12` (stereo not given in full), the growth [1] was 11.6%, the growth [2] was 44.7% and the growth [3] was 27.1%. It also gave a growth [4] of 29.5%, a growth [5] of 30.2% and a growth [6] of 42.6%. For the same molecule, the growth [7] was 16.6%, the growth [8] was 7.18% (active) and the growth [9] was 3.92% (active). The growth [10] was -27.5% (active).

Molecule `COC(=O)c1cccc(NC(=O)c2ccc(-c3cccc(N)c3)o2)c1` has a growth [1] of 95.8%, a growth [2] of 78.8% and a growth [3] of 75.7%. For the same molecule, the growth [4] was 107%, the growth [5] was 101% and the growth [6] was 105%. It also gave a growth [7] of 100%, a growth [8] of 107% and a growth [9] of 92.2%. For the same molecule, the growth [10] was 99.7%.

Work on `FC(F)(F)c1[nH]ncc1-c1nc2ccc3n[nH]c(C#Cc4cccnc4)c3c2c2c1CCCC2` yielded a growth [1] of 14.2%, a growth [2] of 47.7% and a growth [3] of 45.5%. For the same molecule, the growth [4] was 67.3%, the growth [5] was 80.5% and the growth [6] was 27.8%. The growth [7] was 17.8%, the growth [8] was 54.2% and the growth [9] was 13.8%. It also gave a growth [10] of 72.1%.

`O=C(CN1CCCCC1)Nc1ccc2oc(=O)ccc2c1` was tested, and the growth [1] was 84.4%, the growth [2] was 90.7% and the growth [3] was 97.8%. For the same molecule, the growth [4] was 122%, the growth [5] was 120% and the growth [6] was 109%. The growth [7] was 102%, the growth [8] was 111% and the growth [9] was 97%. For the same molecule, the growth [10] was 107%.
